{"source": "PubChem BioAssay (NCI)", "note": "Compounds without any hit were thinned out: in the full panel of roughly 83,000, 20% have a hit.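 Cells were grown in 96-well plates and exposed to the test compound at a single concentration for 48 hours; results are reported as percent growth, with values below 10 considered active.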 A number with no mark means an inactive call. Activity calls are given as the source filed them."}
{"system": "NCI-H23 lung", "assay": "NCI-60 one-dose screen, 48 h (100 = growth as untreated, 0 = no growth, -100 = all killed)", "details": "10 µM", "units": {"growth": "%"}}
{"smiles": "NCCNc1ccc2cc(-c3nc4ccccc4[nH]3)c(=O)oc2c1", "growth": 90.7}
{"smiles": "Nc1ccc(Sc2ccc3c4c2cccc4c(=O)n2c4ccccc4nc32)cc1", "growth": 37.5}
{"smiles": "COc1cccc(C(=O)NNc2nc(N3CCOCC3)nc(N3CCN(C(c4ccccc4)c4ccccc4)CC3)n2)c1", "growth": 84.2}
{"smiles": "C=CCN1C(=O)/C(=C\\c2ccc3c(c2)CCC3)SC1=S", "growth": 90.3}
{"smiles": "COc1cccc(-c2nnc(COc3ccc(-c4nc5ccc(C)cc5[nH]4)cc3OC)o2)c1", "growth": 88}
{"smiles": "CNC(=O)c1cc(Oc2ccc(NC(=O)Nc3ccc(Cl)c(C(C)(C)C)c3)c(F)c2)ccn1", "growth": 19.7}
{"smiles": "CC(=O)/C(=C\\c1ccc(Cl)cc1)c1ccccc1", "growth": 20.1}
{"smiles": "Cc1cc(C)c(C(=O)OC(C)CNC2CCCCC2)c(C)c1", "note": "(stereo not drawn)", "growth": 94.1}
{"smiles": "CC(=O)Oc1ccc(C2=Cc3ccc(OC(C)=O)cc3OC2C)cc1", "note": "(stereo not drawn)", "growth": 49.3}
{"smiles": "CC(=O)Nc1nc(C)c(C(=O)NNC=O)s1", "growth": 97.4}
{"smiles": "CCCCC(=O)N(c1ccc(Nc2c3ccccc3nc3cc([N+](=O)[O-])ccc23)cc1)S(C)(=O)=O", "growth": 81.8}
{"smiles": "O=C1/C(=C/c2ccc(O)cc2O)N=C2SCCCN12", "growth": 95.2}
{"smiles": "Cc1ccc2c(c1)-c1cc(C)nn1-c1ccc(C#N)cc1O2", "growth": 78.2}
{"smiles": "O=C(c1ccc(Cl)cc1)c1no[n+]([O-])c1C(=O)c1ccc(Cl)cc1", "growth": 98.4}
{"smiles": "Nc1nsc(C(=O)c2ccc(O)cc2)n1", "growth": 98.6}
{"smiles": "COc1ccc(C2=Cc3ccc(OC(C)=O)cc3OC2)cc1", "growth": 95.9}
{"smiles": "Cc1nc2cc(-n3c(-c4ccc(F)cc4)nc4ccccc4c3=O)ccc2n1Cc1ccccc1", "growth": 42.1}
{"smiles": "Cc1nnc2c3nnc(-c4ccc(Cl)cc4)n3c3ccccc3n12", "growth": 103}
{"smiles": "Cc1cc(C)c2c(Nc3ncnc4c3sc3nc(C)cc(C)c34)n[nH]c2n1", "growth": 98.6}
{"smiles": "CCCCNC(=O)Oc1ccc(/C(=C(\\C)c2ccc(OC)cc2)c2ccc(OCCN3CCCCC3)cc2)cc1", "growth": 68.4}
{"system": "NCI-H226 lung", "assay": "NCI-60 one-dose screen, 48 h (100 = growth as untreated, 0 = no growth, -100 = all killed)", "details": "10 µM"}
{"smiles": "COc1cc(C2CC(=O)Nc3c2c(C)nn3-c2nc3ccccc3[nH]2)cc(OC)c1O", "note": "(stereo not drawn)", "growth": "66%"}
{"smiles": "CCCCC(CC#N)(CCC)CCC", "growth": "109%"}
{"smiles": "COc1cc(C)c2sc3ccccc3c(=O)c2c1NCCN(C)C", "growth": "74%"}
{"smiles": "O=C(CCl)N1c2ccccc2Sc2ccc3ccccc3c21", "growth": "34.4%"}
{"smiles": "CCOC(=O)Nc1ccc2c(c1)C(=O)N(CC)c1ccccc1O2", "growth": "14.5%"}
{"smiles": "COc1ccc(/C=C(\\c2cc(OC)c(OC)c(OC)c2)c2nnc(-c3cccs3)o2)cc1", "growth": "92.5%"}
{"smiles": "COc1ccc(-c2cc(/C=C/C(=O)c3ccc(N)cc3)[nH]n2)cc1OC", "growth": "82.3%"}
{"smiles": "CCCCCCCCCCSC(=N)N", "note": "(tested in a mixture with another compound)", "growth": "94.2%"}
{"smiles": "CC(=O)CS(C)(=O)=O", "growth": "101%"}
{"smiles": "Nc1ccc2c(c1)Cc1cc(N)c(Cl)cc1-2", "growth": "107%"}
{"smiles": "CCOC(=O)c1cc(-c2ccccc2)nc(N)n1", "growth": "89.5%"}
{"smiles": "CCCOCC(O)CNCCN", "note": "(stereo not drawn)", "growth": "121%"}
{"smiles": "O=C(Nc1ccc(OCc2nnc(-c3ccccc3)o2)c(F)c1)Nc1ccc(Cl)c(Cl)c1", "growth": "72.3%"}
{"smiles": "Cc1[nH]nc2c(=S)[nH]c(=O)[nH]c12", "growth": "94.3%"}
{"smiles": "CCC(OC(=O)CC(C)C)c1ccccc1", "note": "(stereo not drawn)", "growth": "89.4%"}
{"smiles": "C/C=C\\COc1cc(C)c(Cl)cc1Cl", "growth": "87.5%"}
{"smiles": "CC(=O)N(O)c1ccc(/C=C/c2ccccc2)cc1", "growth": "-20.6% (active)"}
{"smiles": "CCOC(=O)c1c(C(F)(F)F)n([O-])c2ccc(OC)cc2[n+]1=O", "growth": "47.4%"}
{"smiles": "NCCNc1ccc2cc(-c3nc4ccccc4[nH]3)c(=O)oc2c1", "growth": "87.4%"}
{"smiles": "Nc1ccc(Sc2ccc3c4c2cccc4c(=O)n2c4ccccc4nc32)cc1", "growth": "40.6%"}
{"smiles": "COc1cccc(C(=O)NNc2nc(N3CCOCC3)nc(N3CCN(C(c4ccccc4)c4ccccc4)CC3)n2)c1", "growth": "83.6%"}
{"smiles": "C=CCN1C(=O)/C(=C\\c2ccc3c(c2)CCC3)SC1=S", "growth": "96.7%"}
{"smiles": "COc1cccc(-c2nnc(COc3ccc(-c4nc5ccc(C)cc5[nH]4)cc3OC)o2)c1", "growth": "84.6%"}
{"smiles": "CNC(=O)c1cc(Oc2ccc(NC(=O)Nc3ccc(Cl)c(C(C)(C)C)c3)c(F)c2)ccn1", "growth": "36.2%"}
{"smiles": "CC(=O)/C(=C\\c1ccc(Cl)cc1)c1ccccc1", "growth": "8.66% (active)"}
{"smiles": "Cc1cc(C)c(C(=O)OC(C)CNC2CCCCC2)c(C)c1", "note": "(stereo not drawn)", "growth": "99.6%"}
{"smiles": "CC(=O)Oc1ccc(C2=Cc3ccc(OC(C)=O)cc3OC2C)cc1", "note": "(stereo not drawn)", "growth": "82.9%"}
{"smiles": "CC(=O)Nc1nc(C)c(C(=O)NNC=O)s1", "growth": "92.7%"}
{"smiles": "CCCCC(=O)N(c1ccc(Nc2c3ccccc3nc3cc([N+](=O)[O-])ccc23)cc1)S(C)(=O)=O", "growth": "71.3%"}
{"smiles": "O=C1/C(=C/c2ccc(O)cc2O)N=C2SCCCN12", "growth": "106%"}
{"smiles": "Cc1ccc2c(c1)-c1cc(C)nn1-c1ccc(C#N)cc1O2", "growth": "75.4%"}
{"smiles": "O=C(c1ccc(Cl)cc1)c1no[n+]([O-])c1C(=O)c1ccc(Cl)cc1", "growth": "102%"}
{"smiles": "Nc1nsc(C(=O)c2ccc(O)cc2)n1", "growth": "104%"}
{"smiles": "COc1ccc(C2=Cc3ccc(OC(C)=O)cc3OC2)cc1", "growth": "91.1%"}
{"smiles": "Cc1nc2cc(-n3c(-c4ccc(F)cc4)nc4ccccc4c3=O)ccc2n1Cc1ccccc1", "growth": "3.55% (active)"}
{"smiles": "Cc1nnc2c3nnc(-c4ccc(Cl)cc4)n3c3ccccc3n12", "growth": "94.7%"}
{"smiles": "Cc1cc(C)c2c(Nc3ncnc4c3sc3nc(C)cc(C)c34)n[nH]c2n1", "growth": "93.8%"}
{"smiles": "CCCCNC(=O)Oc1ccc(/C(=C(\\C)c2ccc(OC)cc2)c2ccc(OCCN3CCCCC3)cc2)cc1", "growth": "96.5%"}
